According to PubChem BioAssay AID1851 (National Center for Advancing Translational Sciences (NCATS), 2009):
Where “and” joins values, the source holds several entries; their conditions need not be identical. Identical values can stand only once. About 5,800 (36%) of roughly 16,000 compounds were called active. Not shown: some 23% with an inconclusive outcome. The list shows a part of the results. A number with no mark means an inactive call. Calls come from the whole dose curve; as a rule, active = well fitted curve in the direction sought with a large enough effect; inconclusive = small, poorly fitted or top-dose-only effect, or effect the other way; inactive = no such curve, though single readings can be large or run the other way.

Target: Cytochrome P450 2C19 (Homo sapiens) (UniProt P33261)
Assay: Cytochrome panel assay with activity outcomes
Details: recombinant CYP, pro-luciferin dealkylation, luminescence, p450-cyp2c19; series mostly up to 57.1 µM; activity, negative = inhibition: at the top concentration
% is set by controls: 0 for no effect and ±100 for the full control effect.

Cytochrome P450 2C19 (Homo sapiens), sequence (P33261 whole entry, looked up): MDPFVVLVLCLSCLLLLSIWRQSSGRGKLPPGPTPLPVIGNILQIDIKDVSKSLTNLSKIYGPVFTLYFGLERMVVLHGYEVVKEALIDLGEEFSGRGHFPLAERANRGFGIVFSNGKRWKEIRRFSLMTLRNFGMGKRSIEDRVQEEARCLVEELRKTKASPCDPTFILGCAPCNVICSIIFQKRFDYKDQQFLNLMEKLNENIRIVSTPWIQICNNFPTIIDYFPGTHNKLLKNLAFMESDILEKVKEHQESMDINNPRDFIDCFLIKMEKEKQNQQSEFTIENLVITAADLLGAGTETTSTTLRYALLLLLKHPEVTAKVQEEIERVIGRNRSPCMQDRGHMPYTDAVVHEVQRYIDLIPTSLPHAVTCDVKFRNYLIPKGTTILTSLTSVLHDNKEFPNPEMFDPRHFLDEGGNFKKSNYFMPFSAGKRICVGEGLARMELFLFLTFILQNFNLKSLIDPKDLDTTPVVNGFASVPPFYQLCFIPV

Row | SMILES | activity, negative = inhibition | AC50
1 | O=C(CCCN1C(=O)c2cccc3cccc(c23)C1=O)N1CCc2ccccc2C1 | – | 3.98 µM (active)
2 | COc1ccc(-n2c(=O)c(CCc3ccccc3)nc3cnc(OC)nc32)cc1 | – | 6.31 µM (active)
3 | CO/N=C(/C)CCC(=O)OC[C@@H]1O[C@H](C#Cc2ccccc2)C=C[C@@H]1Oc1ccc(C)cc1 | – | 3.98 µM (active)
4 | CN1CCC2(CC1)CCN(C(=O)c1cc(C(F)(F)F)cc(C(F)(F)F)c1)CC2 | -21.7% | –
5 | Cc1noc(C)c1COc1cccc(C(=O)OCC(=O)N2CC(=O)Nc3ccccc32)c1 | – | 3.16 µM (active)
6 | CC(=O)N1CCC2(CCN(Cc3ccncc3)CC2)CC1 | 2.56% | –
7 | CC(C)(C)c1ccc(-c2nnc(SCc3ccc(Cl)cc3)n2-c2cccc(C(F)(F)F)c2)cc1 | -28.9% [at 11.4 µM] | –
8 | O=C(c1cc(O)c(O)c([N+](=O)[O-])c1)c1ccccc1F | -8.03% | –
9 | O=C(CCN1CCc2ccccc2C1)Nc1ccc(F)cc1 | – | 7.94 µM (active)
10 | COc1cccc(-c2ccc3ncnc(N(C)C)c3c2)c1 | – | 3.16 µM (active)
11 | Cc1sc2ccccc2[n+]1CCC(C)S(=O)(=O)[O-] (stereo not given) | -14.6% | –
12 | Cc1c(C(=O)O)nc(/C=C\C(=O)O)[nH]c1=O | 18.2% [at 11.4 µM] | –
13 | CN(C)c1ncc2ncc(=O)n(C)c2n1 | -19.2% | –
14 | Cc1cccc(NC(=O)c2cccc(N3C(=O)C4C5CCC(C5)C4C3=O)c2)c1C (stereo not given) | -25.3% | –
15 | O=C(N/N=C/C1C(c2ccccc2)C1(Cl)Cl)c1cccc(Br)c1 (stereo not given) | – | 7.08 µM (active)
16 | CCS(=O)(=O)N1CCC(C(=O)NCc2ccco2)CC1 | -10.1% | –
17 | CCc1ccc(C(=O)N2CCC(c3nc4ccccc4s3)CC2)cc1 | – | 14.1 µM (active)
18 | CC[n+]1c(P(=O)([O-])c2ccccc2)[nH]c2ccccc21 | -15.5% | –
19 | Cc1cc(NC(=O)C2CCCCC2)nc2c1c(=O)oc1ccccc12 | – | 8.91 µM (active)
20 | Cc1cccc(N2CCN(c3ccc(NC(=O)/C=C(/C(=O)O)c4ccccc4)cc3)CC2)c1 | – | 4.47 µM (active)
21 | CN(C(=O)c1cnc(N2CCN(c3ncccn3)CC2)c2ccccc12)c1ccc(Cl)cc1 | – | 1.58 µM (active)
22 | COc1ccc(OCC(=O)NNC(=O)c2ccc(-c3ccccc3)cc2)cc1 | -9.31% | –
23 | COc1ncc2ncc(=O)n(Cc3cccs3)c2n1 | -42% | –
24 | c1ccc(CCSc2nccn2-c2ccccc2)cc1 | – | 1.26 µM (active)

Row | SMILES | activity, negative = inhibition | AC50
25 | Cc1nc(NC(=O)c2ccccc2)sc1-c1csc(Nc2ccc(Cl)cc2Cl)n1 | – | 0.355 µM (active)
26 | O=c1c2c(-c3ccc(Cl)cc3)csc2nc2n1CCC2 | – | 8.91 µM (active)
27 | O=C(N/N=C/c1ccc(Cl)cc1)Nc1ccccc1 | – | 11.2 µM (active)
28 | Cc1cnc(CNc2ncncc2-c2ccc(C(=O)N(C)C)cc2)cn1 | – | inactive
29 | Cc1noc(C)c1-c1ccc2ncnc(N(C)Cc3ccco3)c2c1 | – | 5.01 µM (active)
30 | O=C(/C=C\C=C/c1ccc2c(c1)OCO2)N1CCCCC1 | -43.6% [at 25.6 µM] | –
31 | C/C(CCN1CCCCc2nc(C)c(C)cc21)=N\O[C@@H](C)c1cn([C@H](CO)Cc2ccccc2)nn1 | -12.5% [at 11.4 µM] and 36.9% [at 11.4 µM] | –
32 | Cc1cccc(CNc2nc(-c3cccc(NS(C)(=O)=O)c3)nc3ccccc23)c1 | – | 2.51 µM (active)
33 | COc1ccccc1N1CCN(CCN(C(=O)C2CCCCC2)c2ccccn2)CC1 | -20.8% | –
34 | NCCCCCCCCCCN | -14.1% | –
35 | CO[C@H]1COC(=O)[C@@H](Cc2ccccc2)NC(=O)[C@@H](C)COC(=O)CCC[C@@H]1C | -15.4% [at 11.4 µM] | –
36 | Cc1ccc(OCC(=O)NC2=NCCS2)cc1 | – | 17.8 µM (active)
37 | CC(=O)c1ccc(N2CCC(c3cc(-c4ccc(Cl)cc4)n[nH]3)CC2)c([N+](=O)[O-])c1 | – | 0.501 µM (active)
38 | CN(C)c1ccc(-c2cncnc2NCCN2CCOCC2)cc1 | – | 6.31 µM (active)
39 | CCNS(=O)(=O)c1ccc(NC(=O)c2cc(C(F)(F)F)nn2C)cc1 | -28.8% | –
40 | Cc1cccc(CNc2ncnc3ccc(-c4ccc5c(c4)OCO5)cc23)c1 | – | 5.01 µM (active)
41 | CN(Cc1ccccc1)c1nc(-c2ccc([N+](=O)[O-])cc2)nc2ccccc12 | -10.7% | –
42 | CCCCCCCCCCCCCCCC[N+](C)(C)CCN(Cc1ccc(OC)cc1)c1ncccn1 | -43.8% [at 25.6 µM] | –
43 | CCCCN1CSC(=S)N(Cc2ccccc2)C1 | – | 1.26 µM (active)
44 | COc1ccc(-n2c(=O)c(-c3cccs3)nc3cnc(Nc4cccc(OC)c4)nc32)cc1 | -16.8% | –
45 | Cc1ccc(S(=O)(=O)Nc2ccccc2C(=O)c2ccc(C)c(C)c2)cc1 | 30.1% [at 11.4 µM] | –
46 | COc1ccc(C(=O)Nc2cc(Cl)ccc2OC(=O)c2ccc(OC)cc2)cc1 | – | 3.55 µM (active)
47 | O=[N+]([O-])c1cccnc1N1CCOCC1 | -23.4% | –
48 | CS(=O)(=O)N1CCC2(CC1)CN(C(=O)Nc1ccccc1)C2 | -10.9% | –

Row | SMILES | activity, negative = inhibition | AC50
49 | NCCCCN | 31.9% | –
50 | Nc1nc(=O)c2[nH]cnc2n1O | -10.6% [at 11.4 µM] | –
51 | COc1ccc2[nH]cc(CCNc3ncncc3-c3ccc(N(C)C)cc3)c2c1 | – | 1.58 µM (active)
52 | CC1(C)CC(=O)C(C(C#Cc2ccccc2)C2=C(O)CC(C)(C)CC2=O)=C(O)C1 | – | 4.47 µM (active)
53 | CCOC(=O)c1[nH]c2cc3c(cc2c1NC(=O)CN1CCC2(CC1)OCCO2)OCO3 | -16.2% | –
54 | CCCC[C@@H]1CN2[C@H](c3ccc(Br)cc3)[C@@H](C)CC[C@H]2C(=O)O1 | -43.3% [at 11.4 µM] | –
55 | CCNc1ncc2ncc(=O)n(Cc3ccc(F)cc3)c2n1 | – | 15.8 µM (active)
56 | O=S(=O)(c1ccccc1)N1CCC2(CC1)CN(C(c1ccccc1)c1ccccc1)C2 | -6.26% | –
57 | COc1ccc(NC(C)=O)cc1NC(=O)CN1CCN(C2c3ccccc3-c3ccccc32)CC1 | – | 2.51 µM (active)
58 | COC(=O)[C@@]1(Cc2ccccc2)[C@H]2c3cc(C(=O)N4CCCC4)n(Cc4cccc5ccccc45)c3C[C@H]2CN1C(=O)c1ccccc1 | – | 2.51 µM (active)
59 | COc1cccc(OC)c1C(=O)NC(=S)N1CCN(c2ccc(C(F)(F)F)cc2[N+](=O)[O-])CC1 | – | 14.1 µM (active)
60 | CN1C(=O)C[C@H](c2ccccc2)C1=O | -32.1% [at 25.6 µM] | –
61 | COC(=O)[C@@]1(Cc2ccccc2)[C@H]2c3cc(C(=O)N4CCCC4)n(Cc4ccsc4Br)c3C[C@H]2CN1C(=O)c1ccccc1 | – | 2.51 µM (active)
62 | O=Nc1c(O)n(Cc2ccc(Cl)cc2)c2ccccc12 | – | 0.794 µM (active)
63 | Cc1cc(C)c2[nH]c(=O)c(CN(Cc3ccco3)C(=O)c3cccs3)cc2c1 | – | 1.78 µM (active)
64 | O=C(NCCO[N+](=O)[O-])c1cccnc1 | – | 3.98 µM (active)
65 | CCCn1c2c(c(O)c(C(=O)NCc3ccccc3)c1=O)CCCC2 | – | 17.8 µM (active)
66 | O=C(C[C@@H](c1ccccc1)N1CCCCC1)c1ccccc1 | – | 2.51 µM (active)
67 | C/C(CCN1CCc2nc(-c3ccccc3)c(-c3ccccc3)cc2C1)=N\OC[C@@H](O)COCc1ccco1 | -21.9% [at 11.4 µM] | –
68 | COC(=O)[C@@H]1C[C@H]1[C@@H](NC(=O)c1cc(C)on1)c1ccccc1 | – | 15.8 µM (active)
69 | CC(=O)c1[nH]c(C)c(C(C)=O)c1C | -10.7% | –
70 | C[C@@H]1CC[C@H]2C(=O)NC[C@@H](O)CN2[C@@H]1c1ccc(Br)cc1 | – | 2 µM (active)
71 | Clc1ccc(CSC2=NCCN2)cc1Cl | -10.9% [at 11.4 µM] | –
72 | COC(=O)N1CCC2(CCCN(Cc3ccccc3)C2)CC1 | 2.29% | –

Row | SMILES | activity, negative = inhibition | AC50
73 | CC(=O)Nc1ccc(Nc2ncnc3c2cnn3-c2ccccc2)cc1 | – | 2.82 µM (active)
74 | CC1=NN(c2ccc(S(=O)(=O)O)cc2)C(=O)/C1=C\c1ccc(Cl)cc1 | -11.1% [at 11.4 µM] | –
75 | CC(=O)N1CCC2(CCN(Cc3nccs3)CC2)CC1 | -44.8% | –
76 | N#Cc1cccc(-c2nc(NCc3cccnc3)c3ccccc3n2)c1 | -27.2% | –
77 | NC(N)=N[C@@H]1C(O)[C@H](N=C(N)N)[C@@H](O)C(O)[C@H]1O (stereo not given in full) | 12.7% [at 11.4 µM] | –
78 | CC(C)CC(=O)N1CCN(Cc2cccc(F)c2)CC1 | – | 3.55 µM (active)
79 | COc1cccc(-c2csc(N3CCN(CC(=O)NNC(=O)c4ccc(Cl)cc4)CC3)n2)c1 | – | 1.26 µM (active)
80 | Cc1onc(-c2c(Cl)cccc2Cl)c1C(=O)N1CCc2ccccc2C1 | – | 2.82 µM (active)
81 | CC1(C)Oc2ccc(C#N)cc2[C@H](N2CCCC2=O)[C@H]1O | -39.4% | –
82 | CO[C@H]1C[C@@H](O[C@@H]2[C@H](C)[C@H](O[C@@H]3O[C@@H](C)C[C@@H](N(C)C)[C@@H]3O)[C@H](C)C[C@]3(CO3)C(=O)[C@H](C)[C@H](O)[C@H](C)[C@H](C)OC(=O)[C@@H]2C)O[C@@H](C)[C@H]1O | -29.6% [at 25.6 µM] | –
83 | Cc1nc2cnc(N3CCOCC3)nc2n(Cc2cccs2)c1=O | -25.7% | –
84 | C[C@@H](C1=C(CCN(C)C)Cc2ccccc21)c1ccccn1 | – | 2.51 µM (active)
85 | CCc1ccc(N(C(=O)c2csnn2)C(C(=O)NCc2ccccc2)c2ccco2)cc1 (stereo not given) | – | 3.16 µM (active)
86 | C/C(=C\C(=O)c1ccc(Br)cc1)NCc1ccc2c(c1)OCO2 | – | 8.91 µM (active)
87 | CC(C)[C@@H]1NC(=O)[C@H](CCCCN)NC(=O)[C@H](Cc2c[nH]c3ccccc23)NC(=O)[C@H](Cc2ccc(O)cc2)NC(=O)[C@H](C)N(C)C(=O)[C@H](Cc2ccccc2)NC1=O | 25.9% | –
88 | Cc1ccc(NC(=S)N2CCN(C3CCCCC3)CC2)cc1 | – | 6.31 µM (active)
89 | COc1ccc(CCNc2nc(-c3cccnc3)cs2)cc1OC | – | 1.41 µM (active)
90 | COc1ccc2[nH]cc(CCNc3ncncc3-c3cccnc3)c2c1 | – | 3.16 µM (active)
91 | Cc1cc(C)cc(NC(=O)C/C(N)=N/O)c1 | -15.2% | –
92 | FC(F)(F)c1ccccc1-c1cncnc1NCCc1cnc[nH]1 | – | 0.01 µM (active)
93 | CCSc1ncnc2c1sc1nc(-c3ccco3)c3c(c12)CC(C)(C)OC3 | 6.2% | –
94 | CCOC(=O)C1C(=O)C=C(/C=C/c2ccccc2)CC1c1ccc(Cl)cc1 (stereo not given) | – | 8.91 µM (active)
95 | COc1ccc(S(=O)(=O)NC2(C(F)(F)F)N=C3SCCN3C2=O)cc1 (stereo not given) | – | 22.4 µM (active)
